Assay [1] is described as follows: Cell Viability - Jurkat (AID 426;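 active = dose-dependent loss of cell ATP signal giving a full or clear fitted curve, ranked by lower potency value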;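 note: potency is the fitted concentration of half-maximal effect; cells exposed to compound for 40 hours at 37 °C before ATP read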). To be noted: qHTS. Put shortly:
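Seed 5000 Jurkat E6-1 cells/well; add compound; incubate 40 hr at 37 °C; add CellTiter-Glo; wait 20 min at room temperature; read luminescence. Fit concentration-response with Hill equation for AC50.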
For orientation: Quantitative high-throughput screening tests each substance at several concentrations.

Assay [2] in a line: Cell Viability - Hek293 (AID 427;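 active = compounds whose dose-response curve shows a full or clear partial loss of cell viability, called from curve shape rather than a numeric limit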;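 note: potency is the fitted concentration of half-maximal effect; cells exposed to compound for 40 hours at 37 °C before reading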). To be noted: qHTS. Put shortly:
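qHTS, human embryonic kidney (adenovirus-transformed) cells; 40 hr cpd, 37 °C; CellTiter-Glo ATP luminescence. Norm: DMSO = 0, 100 uM tamoxifen = 100% inhibition. Hill-fit AC50.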

Assay [3] can be described thus: Cell Viability - N2a (AID 540).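 Note: cells exposed to compound for 40 h at 37 °C; plate controls were DMSO alone for no effect and tamoxifen control for full effect; nearly all actives have a fitted effect of over 45% in size.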 To be noted: N2a mouse neuroblastoma cell viability; at 92.2 µM (top of the series). In a few lines: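 First, 1500 N2a cells per well incubate 5 hr at 37 °C; next, compounds are added and incubated 40 hr at 37 °C; finally CellTiter-Glo is added and luminescence read after 20 min, with AC50 derived by Hill modeling.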
Assay [4] can be described thus: Cell Viability - H-4-II-E (AID 543).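 Note: cells exposed to compound for 40 hours; % is set by controls: 0 for no effect and ±100 for the full control effect; nearly all actives have a fitted effect of over 35% in size.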 To be noted: H-4-II-E rat hepatoma viability; series mostly up to 92.2 µM. Put shortly:
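Here, cytotoxicity is measured in the rat hepatoma line H-4-II-E as loss of intracellular ATP after 40 hr compound treatment, detected by luciferase luminescence.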

Assay [5] can be described thus: Cellular Toxicity (caspase-3) HepG2 (AID 654).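 Note: cells exposed to compound for 16 hours before reading; 0% = DMSO alone and 100% = caspase signal from 100 µM tamoxifen.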 The conditions noted are these: HepG2 caspase-3 activation, luminescence, 0% = DMSO only, 100% = tamoxifen; series mostly up to 92.2 µM. Put shortly:
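qHTS, HepG2, 1500 cells/well, complete medium; cpd 16 h 37 °C; Caspase-Glo 3/7, 20 min RT; lum. Norm: DMSO vs 100 uM tamoxifen; AC50 Hill fit.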

Assay [6] is described as follows: Cellular Toxicity (caspase-3) NIH 3T3 (AID 666).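 Note: caspase signal read after 16 h compound exposure; 0% = DMSO basal and 100% = 100 µM tamoxifen stimulation.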 To be noted: NIH 3T3 caspase-3 activation, apoptosis/toxicity, 0% DMSO, 100% is 100 µM tamoxifen; series mostly up to 92.2 µM. In a few lines:
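Concentration-response qHTS in NIH 3T3 mouse fibroblasts scores caspase-3/7 activation as rising luminescence after 16 hr compound exposure. Signals are scaled between DMSO-only and 100 uM tamoxifen.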

A short description of assay [7]: MultiTox-Fluor Cytotoxicity Assay - LYMP1-002 - Live Cells (AID 955).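 Note: cells exposed to compound for 16 hours; % is set by controls: 0 for no effect and ±100 for the full control effect.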 To be noted: LYMP1-002 lymphoblastoid live-cell protease fluorescence viability; series mostly up to 46.1 µM. In a few lines: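 Cytotoxicity in the human lymphoblastoid line LYMP1-002 is measured as loss of live-cell protease activity after 16 h treatment in complete culture medium. AC50 is derived from Hill-equation fits of qHTS concentration-response data.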

Assay [8] in a line: MultiTox-Fluor Cytotoxicity Assay - LYMP1-003 - Live Cells (AID 962).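 Note: cells exposed to compound for 16 hours at 37 °C; 0% = DMSO only and full loss = 92 µM tetraoctylammonium bromide; cytotoxic hits lower the live-cell protease signal.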 The conditions noted are these: LYMP1-003 lymphoblastoid cells, MultiTox-Fluor live-cell protease fluorescence; series mostly up to 92.2 µM. In a few lines: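 Cells plated at 2500 per well and incubated 5 hr; compounds added and incubated 16 hr at 37 C; MultiTox-Fluor reagent added for 60 min at room temperature; fluorescence of liberated AFC measured at 405/510 nm.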

Assay [9] in a line: Cell Viability - LYMP1-003 - Assay at 40 hr (AID 964). Note: % is set by controls: 0 for no effect and ±100 for the full control effect; nearly all actives have a fitted effect of over 60% in size. To be noted: LYMP1-003 lymphoblastoid viability; series mostly up to 92.2 µM. Put shortly: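 This qHTS cytotoxicity screen treats human lymphoblastoid cells (LYMP1-003) with compounds for 40 hr and quantifies cellular ATP via luciferase luminescence.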
Assay [10] can be described thus: Cell Viability - LYMP2-003 (AID 965).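 Note: cells exposed to compounds for 24 h before reading; 0% = DMSO only and full effect = 92 µM tetraoctylammonium bromide; nearly all actives have a fitted effect of over 50% in size.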 To be noted: LYMP2-003 lymphoblastoid cell viability; series mostly up to 92.2 µM. In a few lines:
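CellTiter-Glo luminescence (cellular ATP) after 24 h compound exposure at 37 C in complete medium; 2500 cells/well, 5 h settling beforehand. Concentration-response fitted to standard Hill equation for AC50. Tetraoctylammonium bromide served as positive control.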

Assay [11] in a line: Cell Viability - LYMP2-006 (AID 978).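 Note: cells exposed to compound for 24 hours; % is set by controls: 0 for no effect and ±100 for the full control effect; nearly all actives have a fitted effect of over 60% in size.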 To be noted: LYMP2-006 lymphoblastoid cell viability, qHTS; series mostly up to 92.2 µM. Put shortly: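 qHTS, 1536-well; 2500 cells/well, 5 hr 37 C; cpd 24 hr 37 C; CellTiter-Glo 30 min RT; luminescence. Tetraoctylammonium bromide pos. ctrl. AC50 via Hill eqn.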
The nature of assay [12]: Cell Viability - LYMP2-008 (AID 980). Note: % is set by controls: 0 for no effect and ±100 for the full control effect; nearly all actives have a fitted effect of over 60% in size. The conditions noted are these: LYMP2-008 lymphoblastoid cell viability, qHTS; series mostly up to 92.2 µM. In a few lines: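 Acute cytotoxicity is scored as concentration-dependent loss of cellular ATP in a human lymphoblastoid line after 24 hr treatment at 37 C. ATP is quantified by luciferase luminescence.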
Assay [13] can be described thus: Cell Viability - LYMP2-026 (AID 989). Note: % is set by controls: 0 for no effect and ±100 for the full control effect; nearly all actives have a fitted effect of over 50% in size. To be noted: LYMP2-026 lymphoblastoid cell viability, qHTS; series mostly up to 92.2 µM. In a few lines: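 Concentration-dependent loss of intracellular ATP in human lymphoblastoid cells after 24 hr at 37 C, quantified by luciferase luminescence. AC50 derived from standard Hill equation.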
A short description of assay [14]: Cell Viability - LYMP1-002 - Assay at 24 hr (AID 993). Note: % is set by controls: 0 for no effect and ±100 for the full control effect. The conditions noted are these: LYMP1-002 lymphoblastoid cells viability; series mostly up to 92.2 µM. Put shortly: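 qHTS, LYMP1-002 lymphoblastoid, 24 h cpd, 37 C, CellTiter-Glo ATP luminescence; AC50 via Hill eq.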
A short description of assay [15]: Cell Viability - LYMP1-002 - Assay at 40 hr (AID 994).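 Note: 0% = DMSO only and full inhibition = 92 µM tetraoctylammonium bromide; nearly all actives have a fitted effect of over 60% in size.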 The conditions noted are these: LYMP1-002 lymphoblastoid cell viability; series mostly up to 92.2 µM. Put shortly:
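Viability in the human lymphoblastoid line was measured as intracellular ATP via CellTiter-Glo after 40 hr compound exposure. Tetraoctylammonium bromide served as positive control.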

A short description of assay [16]: qHTS assay for small molecule agonists of retinoid X receptor alpha signaling (AID 588544). To be noted: HEK293T RXRa-UAS-bla, beta-lactamase reporter, 18 h; 530 nm emission.
Assay [17] is described as follows: qHTS assay for small molecule disruptors of the mitochondrial membrane potential - 5 hr assay (AID 651755; calls by dose curve; note: % is set by controls: 0 for no effect and ±100 for the full control effect; nearly all actives have a fitted effect of over 40% in size). The conditions noted are these: JC-1-type ratio dye; series mostly up to 92.2 µM. In a few lines:
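HepG2 cells, attached overnight at 37C, were exposed to compound or DMSO for 5 hr at 37C, 5% CO2. Mito-MPS dye was then added for 30 min, and fluorescence read at 490/535 nm (monomers) and 540/590 nm (aggregates).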

The target of assay [18] is Peroxisome proliferator-activated receptor alpha (Homo sapiens) (UniProt Q07869). Put plainly: qHTS assay for small molecule agonists of the peroxisome proliferator-activated receptor alpha (PPARalpha) signaling pathway (AID 651778). Note: % of control where 0% means no effect. To be noted: PathHunter PPARalpha complementation, chemiluminescence, 6 h; stronger effect = higher value. Put shortly:
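Cells plated at 2,000/well and held overnight at 37 C, 5% CO2, then compound added by pin tool for 6 hr; after PathHunter detection reagent and 60 min at room temperature, chemiluminescence from enzyme complementation was read.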

Assay [19] can be described thus: qHTS assay for small molecule agonists of the antioxidant response element (ARE) signaling pathway measured by Nrf2-dependant transcriptional activity (AID 720636; active = well fitted curve in the direction sought with a large enough effect in the repeat runs; an effect the other way counts as inactive or inconclusive;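 note: HepG2 cells with an ARE-driven luciferase reporter; % of control where 0% means no effect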). The conditions noted are these: ARE-luc HepG2, Nrf2 luciferase reporter, 16 h; series mostly up to 92.4 µM. In a few lines:
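ONE-Glo luminescence, read 30 min after reagent addition at room temperature, reflected ARE reporter activity in HepG2 cells that had been incubated with compound for 16 hr at 37 C in 1% dialyzed FBS.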

Assay [20] addresses Tumor necrosis factor (Homo sapiens) (UniProt P01375). Put plainly: qHTS assay to identify small molecules that stimulate Tumor Necrosis Factor-alpha (TNF-alpha) secretion (AID 651757; active = well fitted curve in the direction sought with a large enough effect in the signal ratio; the % refers to the signal ratio; note: 0% is about no effect). The conditions noted are these: Human cells, HTRF 665/615 ratio; series mostly up to 92.2 µM. In a few lines: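 Secreted TNF-alpha from compound-treated THP-1 cells (17 hrs, 37 C) was quantified with a homogeneous time-resolved fluorescence antibody assay.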

The structures appear in SMILES notation. Several values for one entry are separate records, joined by “and”; a condition that tells them apart may be missing. Equal entries are not always repeated. Records with an inconclusive call do not appear. Activity calls are given as the source filed them. Unless noted, calls come from the whole dose curve; as a rule, active = well fitted curve in the direction sought with a large enough effect; inconclusive = small, poorly fitted or top-dose-only effect, or another doubt; inactive = no such curve, though single readings can be large; an effect the other way counts as inactive or inconclusive.

Sequence of Tumor necrosis factor (Homo sapiens) (P01375 whole entry, looked up): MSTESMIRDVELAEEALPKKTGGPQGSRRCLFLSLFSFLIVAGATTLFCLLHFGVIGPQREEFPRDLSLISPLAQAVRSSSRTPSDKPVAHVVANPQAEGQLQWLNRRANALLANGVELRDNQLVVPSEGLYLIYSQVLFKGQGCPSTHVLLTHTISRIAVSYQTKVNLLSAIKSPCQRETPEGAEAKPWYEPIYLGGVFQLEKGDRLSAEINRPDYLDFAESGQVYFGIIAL
Sequence of Peroxisome proliferator-activated receptor alpha (Homo sapiens) (Q07869 whole entry, looked up): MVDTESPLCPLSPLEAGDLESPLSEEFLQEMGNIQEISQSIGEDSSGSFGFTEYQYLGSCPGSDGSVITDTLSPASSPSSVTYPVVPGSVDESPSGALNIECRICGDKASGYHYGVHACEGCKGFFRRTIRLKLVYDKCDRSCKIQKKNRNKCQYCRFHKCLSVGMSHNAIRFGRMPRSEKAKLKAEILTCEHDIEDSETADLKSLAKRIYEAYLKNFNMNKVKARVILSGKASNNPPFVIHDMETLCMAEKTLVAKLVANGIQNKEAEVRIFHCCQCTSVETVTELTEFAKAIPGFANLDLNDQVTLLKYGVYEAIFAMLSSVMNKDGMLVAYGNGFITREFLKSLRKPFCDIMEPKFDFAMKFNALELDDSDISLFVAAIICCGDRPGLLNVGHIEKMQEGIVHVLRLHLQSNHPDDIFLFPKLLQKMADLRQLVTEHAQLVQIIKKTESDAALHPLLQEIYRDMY

On to `COc1ccc(C=O)cc1OC`, for which the Potency in [1] and in assay [2] was > 92 µM (inactive) each time. Also, the activity change, negative = cytotoxicity in assay [3] was -19.3% (inactive). For the same compound, the Potency entry in assay [4], in assay [8], in [9], in assay [10], in [11] and in [12] was “inactive” throughout. Moreover, the Potency result in [13], in [14], in assay [15] and in [17] was “inactive” each time. Further, the outcome in assay [5], in assay [6], in [7] and in assay [19] was inactive. Also, the max response in [16] is 17.8% and -5.1%; in assay [18], 0.927% (inactive) and -2.24% (inactive).

Turning to `CCCC(=O)Cl`, the Potency in assay [1] and in assay [2] was > 92 µM (inactive) each time. For the same compound, the activity change, negative = cytotoxicity in assay [3] is 1.63% (inactive). In addition, the Potency entry in [4], in [8], in assay [9], in assay [10], in assay [11] and in assay [12] was “inactive” throughout. In addition, the Potency result in assay [13], in assay [14], in [15] and in [17] was “inactive” throughout. The result in assay [5], in assay [6], in [7], in assay [20] and in assay [19] was inactive. Further, the max response was -4.61% in assay [16] and -5.49% (inactive) in [18].

In the case of `C=CCOC(C)=O`, the Potency in assay [1] and in [2] was > 92 µM (inactive) in each case. Moreover, the activity change, negative = cytotoxicity in [3] was -14.3% (inactive). The Potency result in [4], in assay [8], in assay [9], in assay [10], in assay [11] and in assay [12] was “inactive” in each case. Also, the Potency entry in [13], in assay [14], in assay [15] and in assay [17] was “inactive” in each case. Moreover, the compound was called inactive in assay [5], in assay [6], in [7], in assay [20] and in [19]. In addition, the values for the max response in assay [16] and in assay [18] were -7.26% and 7.33% (inactive), respectively.

In the case of `Brc1ccccc1`, the Potency in assay [1] and in [2] was > 92 µM (inactive) throughout. Besides, the activity change, negative = cytotoxicity in [3] was -4.7% (inactive). Also, the Potency entry in assay [4], in assay [8], in assay [9], in assay [10], in assay [11] and in [12] was “inactive” each time. Besides, the Potency entry in assay [13], in assay [14], in [15] and in assay [17] was “inactive” in each case. For the same compound, the compound was classed as inactive in assay [5], in [6], in assay [7], in [20] and in [19]. Also, the max response in [16] is -12.9% and -10.7%; in [18], -0.353% (inactive) and -0.0548% (inactive).

Regarding `C=C(C)C(=O)OCC1CO1` (centres undefined), the Potency in assay [1] and in assay [2] was > 92 µM (inactive) throughout. For the same compound, in assay [3], the activity change, negative = cytotoxicity was -4.08% (inactive). Besides, the Potency result in assay [4], in assay [8], in assay [9], in assay [10], in assay [11] and in [12] was “inactive” throughout. Further, the Potency entry in assay [13], in [14], in assay [15] and in assay [17] was “inactive” in each case. Besides, the result in assay [5], in [6], in assay [7], in assay [20] and in assay [19] was inactive. Also, the max response was -10.2% in assay [16] and -4.83% (inactive) in assay [18].

For `CN=C=S`, the Potency in [1] and in assay [2] was > 92 µM (inactive) in each case. The activity change, negative = cytotoxicity in assay [3] was -7.58% (inactive). Moreover, the Potency entry in assay [4], in [8], in assay [9], in assay [10], in [11] and in [12] was “inactive” throughout. Besides, the Potency result in [13], in assay [14], in assay [15] and in assay [17] was “inactive” in each case. The outcome in [5], in [6], in assay [7], in assay [20] and in assay [19] was inactive. Also, the max response in assay [16] was -13.3% and 3.16%; in assay [18], -2.7% (inactive) and -1.5% (inactive).

Values taken from PubChem BioAssay (NCATS).
